# Results reported in PubChem BioAssay (NCI).
# Several values for one entry are separate records, joined by “and”; a condition that tells them apart may be missing. Equal values may be shown once. About 83,000 compounds went through this panel and 20% of them were active in at least one assay; those are over-represented in the sample as a whole.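 In brief: 96-well plates, 48 h treatment, single concentration, percent growth endpoint.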 Unmarked numbers belong to inactive results. Activity calls are given as the source filed them. Rule for the calls: active = growth percent below 10; inactive = the rest.
# System: MDA-MB-468 breast
# Assay: NCI-60 one-dose screen, 48 h (100 = growth as untreated, 0 = no growth, -100 = all killed)
# Settings: 10 µM unless noted
row,SMILES,growth
1,Cc1cc(Nc2ccc(Cl)c(Cl)c2)nc(N)n1,54.5%
2,NNC(=O)Cc1ccccc1,92.3%
3,CCN1C(=O)N(CC)C2C1NC(=S)N2/N=C/C=C/c1cccs1 (stereo not given),7.59% (active)
4,CNC(C)=O,102%
5,CC(=O)Oc1cc2cnc3c4cc(OC(C)=O)c(OC(C)=O)cc4ccc3c2cc1OC(C)=O,-7.77% (active)
6,COc1ccc(C(=O)N=Nc2c(O)n(C)c3ccccc23)cc1,95.2%
7,COC(=O)/C=C/c1cc(O)c2c(c1)C(C(=O)OC)C(c1ccc(O)c(O)c1)O2 (stereo not given),27.3% and 17.6%
8,COc1ccc(/C(=C\c2ccccc2)C(=O)O)cc1OC,93.2%
9,CS(=O)(=O)Nc1ccc([N+](=O)[O-])cc1Oc1ccccc1,100%
10,OCc1cccc2ccccc12,124%
11,C=C1C(=O)O[C@H]2[C@H]1CC/C(COC(=O)NCCc1ccc(OC)cc1)=C\CC[C@@]1(C)O[C@@H]21,-2.57% (active)
12,Cc1[nH]c(C(=O)Nc2ccccc2OC2CCNC2)c(Cl)c1Cl (stereo not given),53.8%
13,CN(C)CCCN=c1cc2c(=O)n(CCCN(C)C)c(=O)c3c(NCCCN(C)C)cc4c(O)n(CCCN(C)C)c(=O)c1c4c3-2,-53.2% (active)
14,N#Cc1c(NC(=O)c2ccccc2)sc2c1CCC(=O)C2,-9.47% (active)
15,Nc1c(C(=O)Nc2c(Cl)cccc2Cl)sc2nc3c(cc12)C(=O)CCC3,-3.83% (active)
16,NC(N)=Nc1ccc(Nc2cccc(Nc3ccc(Cl)c(C(F)(F)F)c3)c2)cn1,-7.19% (active)
17,Nc1cc(N)ncn1,101%
18,c1cc[c]([Bi]([c]2ccccc2)[c]2ccccc2)cc1,84.7%
19,NC1C(N)C(N)C1N (stereo not given),122%
20,O=C(Cc1ccccc1)NC(c1ccc(Cl)cc1)c1c(O)ccc2ccccc12 (stereo not given),7.01% (active)

row,SMILES,growth
1,C=CC(=O)Nc1cc(Nc2nccc(-c3cn(C)c4ccccc34)n2)c(OC)cc1N(C)CCN(C)C,-74.1% (active)
2,O=C(/C=C/c1cccc([N+](=O)[O-])c1)c1ccc(O)c(CN2CCN(c3cc4c(cc3F)c(=O)c(C(=O)O)cn4C3CC3)CC2)c1,-24.5% (active)
3,CC(C)=CCC[C@](C)(O)[C@H]1CC[C@]2(C)[C@@H]1CC[C@@H]1[C@@]3(C)C/C(=C/c4ccco4)C(=O)C(C)(C)[C@@H]3CC[C@]12C,111%
4,S=c1[nH]nc2sc3ccccc3n12,122%
5,O=C(CSc1nnc(-c2ccc(Cl)cc2)o1)Nc1ccc(C(=O)/C=C/c2ccc(Cl)cc2)cc1,116%
6,N#Cc1nc(-c2ccccc2)oc1N1CC[C@@H](CO)C1,95.2%
7,CC(=O)[C@@H]1CC[C@]2(C(=O)O)CC[C@]3(C)[C@H](CC[C@@H]4[C@@]5(C)Cc6c([nH]c7ccccc67)C(C)(C)[C@@H]5CC[C@]43C)[C@@H]12,82%
8,Oc1cc(/C=C/c2nc(N3CCOCC3)c3cc(Cl)c(Cl)cc3n2)cc(O)c1O,85%
9,COc1ccc(-n2c(C)cc(-c3ccccc3)c2C)cc1,-6.9% (active)
10,C=CCc1cc(OC)c(OC)c(OC)c1,91%
11,O=C(CCl)Nc1ccc2c(c1)C(=O)c1ccccc1C2=O,-19.1% (active)
12,CCCCCCCCCCCC1=NC(C)(C)CN1CCO,15%
13,Cn1c(NCCc2ccc(O)c(O)c2)nc2c1c(=O)n(Cc1ccc(Br)cc1)c(=O)n2C,43.3%
14,COc1ccc(NC(=O)/C=C/c2ccc(NC(=O)N3CCCC3)cc2)cn1,116%
15,Cc1ccc(C(=O)/C(=C\c2ccc([N+](=O)[O-])cc2)S(=O)Cc2ccc(F)cc2)cc1 (stereo not given),-10.3% (active)
16,COc1ccc(C2CC(c3cccc(OCCCCOc4cccc(C5=NOC(c6ccc(OC)cc6)C5)c4)c3)=NO2)cc1 (stereo not given),112%
17,C=C1C(=O)O[C@H]2[C@H]1CC/C(COC(=O)CSCCSCC(=O)OC/C1=C/CC[C@@]3(C)O[C@H]3[C@H]3OC(=O)C(=C)[C@@H]3CC1)=C\CC[C@@]1(C)O[C@@H]21,-44.7% (active)
18,Nc1cccc(-c2ccc(COc3ccc(CC4SC(=O)NC4=O)cc3)cc2)c1 (stereo not given),29.4%
19,Cc1nc2sc(C(=O)Nc3ccccn3)c(N)c2cc1C(C)O (stereo not given),38.4%
20,CCCCCCc1cc(N=Nc2ccc(S(=O)(=O)Nc3cc(C)nc(C)n3)cc2)c(O)cc1O,102%
